# Compounds without any hit were thinned out: in the full panel of roughly 83,000, 20% have a hit.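 Results are percent growth after 48 hours of single-concentration exposure. 100 means growth as in untreated cells, lower positive values show inhibition; negative values down to -100 show cell death.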 Values without a mark were called inactive. Activity calls are given as the source filed them. The calls were made as follows: active = growth percent below 10; inactive = the rest.
# System: BT-549 breast
# Experiment: NCI-60 one-dose screen, 48 h (100 = growth as untreated, 0 = no growth, -100 = all killed)
# Conditions: 10 µM unless noted
row,Structure (SMILES),growth
1,Cc1ncc(C(=O)Nc2ccc(CN3CCN(C)CC3)c(C(F)(F)F)c2)cc1C#Cc1cnc(N)c2ncccc12,42.4%
2,COc1ccc(C(=O)N2c3ccccc3Sc3ccccc32)c(C(F)(F)F)c1,10.7%
3,Cc1ccc(Cl)cc1NC(=O)c1sc2nc3c(cc2c1N)C(=O)CCC3,93.5%
4,Oc1c(CN2CCCC2)cc(CSCc2ccccc2)c2cccnc12,28.5%
5,CCOC(=O)CC1CSC(Nc2ccccc2)=N1 (stereo not drawn),114%
6,C#CCNC(=O)[C@]1(C)CCC[C@@]2(C)[C@H]1CC=C1C=C(C(C)C)CC[C@@H]12,100%
7,CCCCNC(=O)Oc1ccc(/C(=C(/C)Cc2ccc(OC)cc2)c2ccc(OCCN3CCCCC3)cc2)cc1,81.9%
8,COc1cccc(/C=C/C(=O)c2cc3c(N)c(C(=O)Nc4cccc5ccccc45)sc3nc2C)c1,19.3%
9,COc1cc2c(cc1OCCCCN1CCN(C(=S)SCCC(C#N)(c3ccccc3)c3ccccc3)CC1)N=C[C@@H]1CCCN1C2=O,-91.8% (active)
10,CN1C(=O)/C(=C/c2ccc(C(=O)Nc3ncc(Cc4cccc(Cl)c4)s3)cc2)SC1=S,57%
11,Cc1ccc(C(=O)c2ccc(CC(=O)NN3C(=O)c4ccccc4C3=O)n2C)cc1,110%
12,Cn1c(=O)c2[nH]c(SCC(=O)Nc3ccc(C(=O)/C=C/c4ccccc4Cl)cc3)nc2n(C)c1=O,83.3%
13,Nc1[nH]c(=S)nc2oc(-c3ccccc3)c(-c3ccccc3)c12,106%
